Screening data from PubChem.
Sampled rows, rich in hits. Any-hit rate of the full collection: about 1.4%.
SSB-PriA inh – K. pneumoniae PriA-SSBct interaction inhibition; AlphaScreen SSBct-PriA binding, biotinylated peptide; inhibition, % at 33 µM; 430,000 compounds, 0.6% hits; AID 1272365; in the data active = inhibition mostly above about 37%, no sharp cut-off; inactive = mostly below about 20%
CCHF vOTU inh – blocks the CCHF virus ovarian tumor domain protease. CCHFV vOTU protease, Pep-AMC fluorescence. inhibition, % at 11.5 µM. 370,000 compounds, 0.55% hits. AID 651958; in the data active = inhibition above about 30%
Sa ugtP lethal – growth inhibition of S. aureus ugtP deletion strain; growth inhibition, % (no concentration beside the values); AID 1259309; 330,000 compounds, 0.54% hits; S. aureus RN4220 ugtP deletion, OD600 growth, 16 h; in the data active = growth inhibition above about 68%
Mtb hypoxia rep – inhibitors of hypoxia-regulated fluorescent reporter in Mycobacterium tuberculosis | M. tuberculosis hypoxia-regulated fluorescent reporter, fluorescence | fluorescence inhibition, % (test concentration not listed) | 300,000 compounds, 0.1% hits | AID 1159583; in the data active = fluorescence inhibition mostly above about 23%, no sharp cut-off; inactive = mostly below about 17%
Sa RN4220 lethal – kills Staphylococcus aureus RN4220. S. aureus RN4220 growth, OD600, 16 h. AID 1259311. inhibition, % (test concentration not listed). 330,000 compounds, 0.33% hits; in the data active = inhibition above about 85%
Of the large screens only hits and unclear results are named; the others gave an inactive call; ! = not confirmed by another sample.

CCn1cc(C(=O)O)c(=O)c2cc(F)c(N3CCN(C(=S)Nc4ccccc4OC)CC3)cc21	Sa ugtP lethal 99, Sa RN4220 lethal 99
CCN(c1ccccc1)c1nc(=O)c2cccnc2s1	none
NC1=NC[C@H](Cc2ccc(O)cc2)N1CCCCC1CCCCC1	Sa ugtP lethal 100, Sa RN4220 lethal 100
CCCN(CC(=O)Nc1ccccc1C)C(=O)CCl	Mtb hypoxia rep 35
O=S(=O)(NCC(c1ccsc1)N1CCc2ccccc2C1)c1ccc2c(c1)OCCO2 (centres undefined)	none (no result: CCHF vOTU inh, Sa ugtP lethal, Mtb hypoxia rep, Sa RN4220 lethal)
COc1ccc(O)c(C(=O)CC(=O)c2ccc(F)cc2)c1	none (no result: Sa ugtP lethal, Mtb hypoxia rep, Sa RN4220 lethal)
COc1ccc(CNC(=O)Cc2cc(=O)[nH]c(SCc3cccc(OC)c3)n2)cc1	none (no result: CCHF vOTU inh, Sa ugtP lethal, Mtb hypoxia rep, Sa RN4220 lethal)
CCN(CC)CCN(C(=O)c1ccc2c(c1)CCCC2)c1nc2ccc(C)cc2s1	none
CN(C)c1ccc(NC(=O)C2C3C=CC(C3)C2C(=O)O)cc1 (centres undefined)	CCHF vOTU inh 78
CCN(c1cccc(C)c1)c1nc2ccsc2c(=O)s1	Sa ugtP lethal 88
COc1ccc(C=Nn2c(N)nc3ccccc32)cc1OC	none (no result: CCHF vOTU inh, Mtb hypoxia rep)
Cc1nc(C(N)=NOC(=O)Cc2ccccc2)no1	none (no result: CCHF vOTU inh, Sa ugtP lethal, Mtb hypoxia rep, Sa RN4220 lethal)
CC(C)CN=c1cc(-c2ccccc2)oc2ccc(Cl)cc12	Mtb hypoxia rep 42
Cc1ccc(O)c(C(=O)CC(=O)c2cccc(F)c2)c1	Sa ugtP lethal 100 (no result: Mtb hypoxia rep)
Cc1nn(-c2ccccc2)c(Cl)c1/C=C1\SC(=S)N(CCCCCC(=O)O)C1=O	none
Cc1ccc(OCc2nc(-c3ccccn3)n[nH]2)cc1	SSB-PriA inh 109 (no result: Mtb hypoxia rep)
CCS(=O)(=O)N1CCN(c2ccc([N+](=O)[O-])c(NC(C)c3ccccc3)c2)CC1 (centres undefined)	none (no result: Mtb hypoxia rep)
CSc1ccccc1NC(=O)CS(=O)(=O)Cc1ccccc1	none (no result: CCHF vOTU inh, Sa ugtP lethal, Mtb hypoxia rep, Sa RN4220 lethal)
Cc1ccc(-n2ccnc2N2CCN(C(=O)c3ccc(C)c(C)c3)CC2)cc1	SSB-PriA inh 36 (no result: CCHF vOTU inh, Sa ugtP lethal, Mtb hypoxia rep, Sa RN4220 lethal)
CCN(CC)CCN(C(=O)c1ccc2c(c1)CCCC2)c1nc2ccc(OC)cc2s1	SSB-PriA inh 46!
COc1ccc(OC)c2sc(N(CCCN3CCOCC3)C(=O)c3ccccc3SC)nc12	SSB-PriA inh 28 (no result: CCHF vOTU inh, Sa ugtP lethal, Mtb hypoxia rep, Sa RN4220 lethal)
CC(=O)Nc1ccc(C2=NN(C(C)=O)C(c3cccs3)C2)cc1 (centres undefined)	none (no result: CCHF vOTU inh, Sa ugtP lethal, Mtb hypoxia rep, Sa RN4220 lethal)
Cc1ccc(-n2ccnc2N2CCN(C(=O)c3c(F)cccc3Cl)CC2)cc1	SSB-PriA inh 62 (no result: CCHF vOTU inh, Sa ugtP lethal, Mtb hypoxia rep, Sa RN4220 lethal)
CC(Nc1cc(N2CCN(C(=O)C(C)(C)C)CC2)ccc1[N+](=O)[O-])c1ccccc1 (centres undefined)	SSB-PriA inh 41
Cc1ccc(=O)n(C(C)C(=O)N(C)C2CCCCC2)n1 (centres undefined)	none (no result: CCHF vOTU inh, Sa ugtP lethal, Mtb hypoxia rep, Sa RN4220 lethal)
CC(=NNc1cc(-c2ccccc2)nc(-c2ccccc2)n1)c1ccc(O)c(C)c1	Sa ugtP lethal 99, Sa RN4220 lethal 98 (no result: CCHF vOTU inh)
CCc1cccc2sc(N3CCN(C(=O)c4ccc([N+](=O)[O-])o4)CC3)nc12	Sa ugtP lethal 99, Sa RN4220 lethal 100 (not shown: CCHF vOTU inh, Mtb hypoxia rep)
Cc1ccc(-n2ccnc2N2CCN(C(=O)c3cc(=O)c4ccccc4o3)CC2)cc1	none (no result: CCHF vOTU inh, Sa ugtP lethal, Mtb hypoxia rep, Sa RN4220 lethal)
CCN1CCN(Cc2ccc(NC(=O)c3ccc(C)c(NC(=O)C(=O)c4c[nH]c5ccccc45)c3)cc2C(F)(F)F)CC1	Sa ugtP lethal 100, Sa RN4220 lethal 101
O=C1/C(=C\c2ccc(O)c(O)c2)SC(=S)N1Cc1ccccc1	Sa ugtP lethal 99
O=C(NCc1cc(-c2cccs2)on1)c1ccco1	none (no result: CCHF vOTU inh, Sa ugtP lethal, Mtb hypoxia rep, Sa RN4220 lethal)
COc1cc(NN=C(C)c2ccc(O)c(C)c2)nc(-c2ccccc2)n1	none (no result: CCHF vOTU inh)
Cc1ccc(C)c(NC(=O)CSc2nc(=O)n(Cc3cccnc3)c3c2CCCC3)c1	none (no result: CCHF vOTU inh, Sa ugtP lethal, Mtb hypoxia rep, Sa RN4220 lethal)
NC(N)=NC(=O)c1nc(Cl)c(N)nc1N	Sa ugtP lethal 98!
COC(=O)c1ccc(C23CC4(C2)C(CN(Cc2cccnc2)C4c2ccccc2)C3c2ccc(C(F)(F)F)cc2)cc1 (centres undefined)	none (no result: SSB-PriA inh, CCHF vOTU inh)
COc1ccc(OC)c2sc(N(CCN3CCOCC3)C(=O)c3ccc4c(c3)CCCC4)nc12	SSB-PriA inh 41 (no result: CCHF vOTU inh, Sa ugtP lethal, Mtb hypoxia rep, Sa RN4220 lethal)
CC(=O)C(N=Nc1ccc(OC(F)(F)F)cc1)=C(C)O	none (no result: CCHF vOTU inh, Sa ugtP lethal, Mtb hypoxia rep, Sa RN4220 lethal)
O=C1/C(=C\c2cc([N+](=O)[O-])ccc2O)SC(=S)N1Cc1ccc(Cl)cc1	Sa RN4220 lethal 88
Cc1cccc(C(=O)NCC(=O)NNC(=O)c2ccccc2O)c1	none
CCN1CCN(Cc2ccc(NC(=O)c3cc(NC(=O)C(=O)c4c[nH]c5ccccc45)cc(OC)c3)cc2C(F)(F)F)CC1	none
CSc1cccc(-n2nnc(C(=O)Nc3cc(Cl)ccc3C)c2C)c1	none (no result: CCHF vOTU inh, Sa ugtP lethal, Mtb hypoxia rep, Sa RN4220 lethal)
O=C(O)c1cc(-c2ccc(/C=C3/SC(=S)N(Cc4ccccc4)C3=O)o2)ccc1Cl	Sa ugtP lethal 101, Sa RN4220 lethal 97
